Screening results: PubChem BioAssay, National Center for Advancing Translational Sciences (NCATS)
The list is not random: actives were taken first. Their share in the collection is about 2.4%.
D2 ag-1: agonists of human D2 dopamine receptor (beta-arrestin); P14416; actives 0.084% (n = 360,000); activation, % (concentration not given with the values); DiscoveRx PathHunter D2 beta-arrestin, luminescence, 90 min; 100% = 57 uM dopamine signal; in the data active = activation above about 40%; inconclusive = between about 15% and that limit
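DiscoveRx PathHunter D2 beta-arrestin cells (2,100/well) attached overnight, then compound-stimulated 90 min at 37 C in HBSS/10 mM HEPES/0.1% Tween-20 buffer; beta-galactosidase complementation read by luminescence after 1 h at ambient temperature. Dopamine 57 uM final (EC100) as control.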
D2 PAM-1: human D2 receptor positive allosteric modulation. DiscoveRx D2 beta-arrestin cells, luminescence, 90 min; 100% = 57 uM dopamine signal. AID 624464. potentiation, % (test concentration not listed). actives 0.23% (n = 360,000). P14416; in the data active = potentiation above about 50%; inconclusive = mostly about 30% to 49%
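PathHunter D2 cells, attached overnight at 37 deg C, received compound in DMSO plus dopamine at EC20 (50 nM final) for 90 min at 37 deg C. Beta-arrestin recruitment was read as luminescence after 1 h with detection reagent at ambient temperature.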
D2 PAM-2: positive allosteric modulators of human D2 dopamine receptor. P14416. HEK293 T-REx D2, calcium flux, EC20 dopamine potentiation. potentiation, % at 10 µM. actives 0.34% (n = 340,000). AID 485347;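 active = potentiation over 3 SD above the plate norm, cut at about 30% in these data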
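Cells plated with tetracycline inducer and held overnight at 30 C; calcium dye loaded 30–90 min at room temperature; baseline taken, compound added and read 180 s; EC20 dopamine then added and read 180 s.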
D2 ag-2: agonists of human D2 dopamine receptor; P14416; HEK293 T-REx D2 cells, calcium flux agonist mode; activation, % at 2 µM; actives 0.53% (n = 340,000);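 active = activation over 3 SD above normal in the single-dose calcium agonist read, cut at about 30% in these data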
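In this primary screen, compounds producing a positive calcium signal within 180 s of addition to tetracycline-induced, force-coupled HEK293 Trex D2 cells are flagged; cells are dye-loaded with a no-wash calcium kit beforehand.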
D2 antagonist: antagonists of human D2 dopamine receptor | HEK293 TREx D2 cells, calcium flux, dopamine EC80 | inhibition, % at 10 µM | actives 2% (n = 340,000); in the data active = inhibition above about 30%; inactive = below that, where a call was filed
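Calcium mobilization kinetics were recorded at 1 s intervals in tetracycline-induced HEK293 T-REx D2 cells, first for 180 s after compound addition and then 180 s after EC80 dopamine.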
D3 arrestin ag: activates human D3 dopamine receptor beta-arrestin recruitment; actives 4% (n = 2,300); shares compounds with D2 ag-2; AID 720506; Potency, µM (doses to about 76.9 µM), most hits filed as activators; DiscoveRx D3 beta-arrestin cells, luminescence, 90 min; also: nearly all actives have a fitted effect of over 70% in size
Target sequence (P35462 whole entry, looked up): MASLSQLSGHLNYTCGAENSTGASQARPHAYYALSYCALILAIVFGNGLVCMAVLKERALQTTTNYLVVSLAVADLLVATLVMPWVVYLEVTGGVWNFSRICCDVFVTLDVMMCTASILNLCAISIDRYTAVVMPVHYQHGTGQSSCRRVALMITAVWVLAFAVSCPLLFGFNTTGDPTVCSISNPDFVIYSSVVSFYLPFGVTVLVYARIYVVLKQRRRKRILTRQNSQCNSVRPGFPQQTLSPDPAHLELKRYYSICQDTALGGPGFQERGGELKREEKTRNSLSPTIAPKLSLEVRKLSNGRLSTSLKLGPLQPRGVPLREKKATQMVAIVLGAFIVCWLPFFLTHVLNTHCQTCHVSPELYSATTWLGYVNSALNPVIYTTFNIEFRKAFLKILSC
D2 ag-3: D2 receptor agonism, beta-arrestin counterscreen. DiscoveRx PathHunter D2 beta-arrestin, luminescence, 90 min; response scale: percent relative to full dopamine signal. AID 720507. shares compounds with D2 ag-2. Potency, µM (highest dose often 76.9 µM), actives largely listed as activators. actives 5.9% (n = 2,300); also: nearly all actives have a fitted effect of over 70% in size
A number is an active result. Unless noted, calls follow the shape of the dose curve; as a rule, active = well fitted activation curve with a large enough effect; inconclusive = small, poorly fitted or top-dose-only effect; inactive = flat fitted curve, though single readings scatter.

Screening O=C(O)c1ccc(/C=C2\SC(=S)N(Nc3ccccc3)C2=O)cc1 returned D2 ag-1 inactive, D2 PAM-1 inactive, D2 PAM-2 inactive, D2 ag-2 inactive, D2 antagonist inactive, D3 arrestin ag inconclusive and D2 ag-3 inactive.
Screening O=C(COc1ccc(F)cc1)OCc1cc(=O)n2nc(C3CC3)sc2n1 returned D2 PAM-2 inactive and D2 ag-2 inactive.
O=S(=O)(c1ccc2nc(COc3ccc(Cl)cc3Cl)[nH]c2c1)N1CCOCC1 was read as D2 ag-1 inactive, D2 PAM-1 inactive, D2 PAM-2 inactive, D2 ag-2 inactive, D2 antagonist 38.3, D3 arrestin ag inactive and D2 ag-3 inactive.
Cc1ccc(S(=O)(=O)N2CCOCC2)cc1C(=O)N1CCN(c2ncccn2)CC1 was read as D2 ag-1 inactive, D2 PAM-1 inactive, D2 PAM-2 inactive, D2 ag-2 36, D2 antagonist inactive, D3 arrestin ag inactive and D2 ag-3 inactive.
`O=C(Cn1cc(SCc2c(F)cccc2Cl)c2ccccc21)N1CCCCCC1` gave D2 PAM-2 inactive and D2 ag-2 inactive.
Screening O=C(CN1CCN(c2ccccc2)CC1)Nc1ccc(Oc2ccccc2)cc1 returned D2 ag-1 inactive, D2 PAM-1 inactive, D2 PAM-2 inactive, D2 ag-2 55, D2 antagonist 58, D3 arrestin ag inconclusive and D2 ag-3 inconclusive.
Screening CCc1ccccc1NC(=S)N1CCN(c2ccccc2F)CC1 returned D2 ag-1 inactive, D2 PAM-1 inactive, D2 PAM-2 inactive, D2 ag-2 inactive, D2 antagonist inactive, D3 arrestin ag inactive and D2 ag-3 inactive.
Screening COc1ccc(-c2nnc(SCc3ccccn3)n2C)cc1 returned D2 ag-1 inactive, D2 PAM-1 inactive, D2 PAM-2 inactive, D2 ag-2 inactive and D2 antagonist inactive.
Screening Cc1nc2nc(NCc3ccccc3Cl)[nH]n2c(=O)c1Cc1ccccc1 returned D2 PAM-2 inactive and D2 ag-2 inactive.
N#CC1=C(N)Oc2ccccc2C12C(=O)Nc1n[nH]c(-c3ccccc3)c12 (stereo unspecified) was read as D2 ag-1 inactive, D2 PAM-1 inactive, D2 PAM-2 inactive, D2 ag-2 inactive and D2 antagonist inactive.
For COc1ccc2nc(SCc3cccnc3)c(C#N)cc2c1 the results were D2 ag-1 inactive, D2 PAM-1 inactive, D2 PAM-2 inactive, D2 ag-2 inactive and D2 antagonist inactive.
For CC(C)[C@H](NC(=O)c1ccco1)C(=O)Nc1ccc(OC(F)F)cc1 the results were D2 ag-1 inactive, D2 PAM-1 inactive, D2 PAM-2 inactive, D2 ag-2 inactive and D2 antagonist inactive.
O=C1CCC2CN3CCc4c([nH]c5ccccc45)C3CC2C1 (stereo unspecified) was read as D2 ag-1 inactive and D2 PAM-1 inactive.
For CC(=O)c1ccc(OCC(O)CN2CCN(c3ccc(F)cc3)CC2)cc1 (stereo unspecified) the results were D2 ag-1 inactive, D2 PAM-1 inactive, D2 PAM-2 inactive, D2 ag-2 83.2, D2 antagonist inactive, D3 arrestin ag inactive and D2 ag-3 inactive.
For CCNS(=O)(=O)c1ccc2c3c(cccc13)C(=O)N2 the results were D2 ag-1 inactive, D2 PAM-1 inactive, D2 PAM-2 inactive, D2 ag-2 48, D2 antagonist inactive, D3 arrestin ag inactive and D2 ag-3 inactive.
Screening C=CCn1c(C)nnc1SCC(=O)Nc1ccccc1C(=O)NC1CC1 returned D2 ag-1 inactive, D2 PAM-1 inactive, D2 PAM-2 inactive, D2 ag-2 inactive and D2 antagonist inactive.
Screening CCOC(=O)NC(=O)/C(C#N)=N\Nc1cccc(Cl)c1 returned D2 ag-1 inactive, D2 PAM-1 inactive, D2 PAM-2 inactive, D2 ag-2 inactive, D2 antagonist 38, D3 arrestin ag inactive and D2 ag-3 inactive.
`COc1cc(CN2CCC(C(=O)N3CCN(c4ccccc4F)CC3)CC2)ccc1O` gave D2 ag-1 inactive, D2 PAM-1 inactive, D2 PAM-2 inactive, D2 ag-2 39, D2 antagonist 39, D3 arrestin ag inconclusive and D2 ag-3 inactive.
`O=C1C(=O)N(CCCn2ccnc2)C(c2cccnc2)/C1=C(/O)c1ccc(F)cc1` (stereo unspecified) gave D2 ag-1 inactive, D2 PAM-1 inactive, D2 PAM-2 inactive, D2 ag-2 40, D2 antagonist inactive, D3 arrestin ag inactive and D2 ag-3 inactive.
Screening COc1cc(Cn2cnnn2)ccc1O returned D2 ag-1 inactive, D2 PAM-1 inactive, D2 PAM-2 inactive, D2 ag-2 inactive, D2 antagonist inactive, D3 arrestin ag inactive and D2 ag-3 inactive.
Screening CCOC(=O)c1ccc(N2C(=O)c3n[nH]c(-c4ccco4)c3C2c2cccc(O)c2)cc1 (stereo unspecified) returned D2 PAM-2 inactive and D2 ag-2 inactive.
Cc1c(C)n(C)c2ccc(C(=O)N3CCN(c4ccccn4)CC3)cc12 was read as D2 ag-1 inactive, D2 PAM-1 inactive, D2 PAM-2 inactive, D2 ag-2 56, D2 antagonist 31, D3 arrestin ag inconclusive and D2 ag-3 inactive.
Screening CC(=O)N1CCc2cc(S(=O)(=O)NC(CC(C)C)C(=O)Nc3ccc(C(C)C)cc3)ccc21 (stereo unspecified) returned D2 PAM-2 inactive and D2 ag-2 inactive.
CCOC(=O)N1CCC(N(CCCOC)C(=O)Nc2ccc(CC)cc2)CC1 was read as D2 ag-1 inactive, D2 PAM-1 inactive, D2 PAM-2 inactive, D2 ag-2 inactive, D2 antagonist inactive, D3 arrestin ag inactive and D2 ag-3 inactive.
For CCN1CCc2c(sc(NC(=S)NC(=O)c3ccco3)c2C(N)=O)C1 the results were D2 ag-1 inactive, D2 PAM-1 inactive, D2 PAM-2 inactive, D2 ag-2 30, D2 antagonist inactive, D3 arrestin ag inactive and D2 ag-3 inactive.
`O=C(CCCN1C(=O)c2cccnc2C1=O)Nc1ccccc1F` gave D2 ag-1 inactive, D2 PAM-1 inactive, D2 PAM-2 inactive, D2 ag-2 inactive and D2 antagonist inactive.
CC(C)OCCCn1c(=O)c2ccccc2n2c(CCC(=O)N3CCN(c4ccccn4)CC3)nnc12 was read as D2 ag-1 inactive, D2 PAM-1 inactive, D2 PAM-2 inactive, D2 ag-2 67, D2 antagonist inactive, D3 arrestin ag inactive and D2 ag-3 inactive.
